About 83,000 compounds went through this panel and 20% of them were active in at least one assay; those are over-represented in the sample as a whole.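 Percent growth is the endpoint: 0 to 100 indicates growth inhibition (40 means 60% inhibition), 0 means no net growth, and negative values indicate cell death.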 A number with no mark means an inactive call. Active and inactive are the calls of the source. The calls were made as follows: active = growth percent below 10; inactive = the rest.
Experiments:
Assay in all cases: NCI-60 one-dose screen, 48 h (100 = growth as untreated, 0 = no growth, -100 = all killed)
Conditions in all cases: 10 µM unless noted
SR leukemia = test system: SR leukemia
OVCAR-8 ovarian = test system: OVCAR-8 ovarian
OVCAR-5 ovarian = test system: OVCAR-5 ovarian
OVCAR-4 ovarian = test system: OVCAR-4 ovarian
SK-OV-3 ovarian = test system: SK-OV-3 ovarian
IGROV1 ovarian = test system: IGROV1 ovarian
OVCAR-3 ovarian = test system: OVCAR-3 ovarian
HS 578T breast = test system: HS 578T breast
NCI/ADR-RES ovarian = test system: NCI/ADR-RES ovarian
T-47D breast = test system: T-47D breast
BT-549 breast = test system: BT-549 breast
MDA-MB-435 melanoma = test system: MDA-MB-435 melanoma
SW-620 colon = test system: SW-620 colon
MCF7 breast = test system: MCF7 breast
HCT-116 colon = test system: HCT-116 colon
HCC-2998 colon = test system: HCC-2998 colon
KM12 colon = test system: KM12 colon

Compound | growth (SR leukemia) | growth (OVCAR-8 ovarian) | growth (OVCAR-5 ovarian) [%] | growth (OVCAR-4 ovarian) | growth (SK-OV-3 ovarian) [%] | growth (IGROV1 ovarian) [%] | growth (OVCAR-3 ovarian) | growth (HS 578T breast) | growth (NCI/ADR-RES ovarian) | growth (T-47D breast) | growth (BT-549 breast) | growth (MDA-MB-435 melanoma) | growth (SW-620 colon) | growth (MCF7 breast) | growth (HCT-116 colon) | growth (HCC-2998 colon) | growth (KM12 colon)
CC(C)[C@@]12C[C@@H](OC(=O)[C@H]3CO3)[C@@](C)(O1)[C@@H]1CC[C@@H](C)[C@H]1[C@@H]2OC(=O)/C=C/c1ccccc1 | 69.4% | 11.1% | 100 | 92% | 76.5 | 85.7 | 87% | -23.9% (active) | 31.1% | 49.4% | 21.4% | 98.2% | 94.8% | 62.4% | 65.8% | 105% | 103%
CCCCOc1nc2ccc(C)cc2cc1/C=C/C(=O)/C=C(O)/C=C/c1cc2cc(C)ccc2nc1OCCCC | 95.9% | 100% | 102 | 116% | 89.9 | 109 | 113% | 100% | 96.8% | 89.2% | 90.8% | 107% | 107% | 100% | 87.6% | 108% | 102%
C=CCN1C(=O)/C(=c2\sc3n(c2=O)C2C(NN=3)N(CC)C(=O)N2CC)c2ccccc21 (stereo unspecified) | 23.8% | 19% | 44.9 | 65.6% | 34.2 | 35.4 | -11.4% (active) | 59.4% | -1.04% (active) | 57.6% | 25% | -30.2% (active) | 30.9% | 16.6% | 10.7% | 4.46% (active) | 20.1%
CCCCn1cnc2c(SCc3ccc([N+](=O)[O-])cc3)nc(N)nc21 | 37.6% | 90.9% | 91.5 | 76.3% | 116 | 90.3 | 98.4% | 107% | 89.3% | 80% | 90.4% | 98% | 109% | 91.2% | 92.5% | 90.7% | 97.9%
O=C(c1ccccc1)C(CCc1ccccn1)CCc1ccccn1 | 83.3% | 109% | 99.6 | 111% | 95.8 | 93.2 | 103% | 121% | 105% | 92.3% | 106% | 108% | 107% | 106% | 94% | 96.5% | 109%
C#CCNc1nc(NCCNC(=O)CCl)nc(N(C)CCCCc2ccccc2)n1 | 62.1% | 101% | 109 | 96.6% | 101 | 78.9 | 94.3% | 94.2% | 102% |  | 76.3% | 98.7% | 97.9% | 86% | 79.1% | 108% | 99.1%
CCCCCCCC/C=C/CCCCCCCC1=NC(C)(C)CN1C(C)C | -46.7% (active) | -20.8% (active) | 58.1 | 18.9% | 55.4 |  | -55.7% (active) | 6.92% (active) | -6.48% (active) | -29.2% (active) | 60.9% | -58.3% (active) | -69.8% (active) | -60.5% (active) | -74.8% (active) | -91.8% (active) | -77.1% (active)
Cc1cccc(/C=N/n2c(-c3ccc(Cl)cc3)nc3c(Br)cc(Br)cc3c2=O)c1 | 73.1% | 32.5% | 50.2 | -3.16% (active) | 39.5 |  | 38.2% | 65.1% | 30.5% | 44.4% | 88% | 66% | 59.1% | 36.7% | 22.2% | 55.6% | 52.4%
CCCCCCCCCCCC1=NC(C)(C)CN1CC(C)O (stereo unspecified) | -61.4% (active) | 81.7% | 92.5 | 70.2% | 82.6 | 30 | 73.9% | 71.6% | 87% |  | 67.8% | -7.43% (active) | 52% | 25.8% | 22.8% | -60.8% (active) | 34%
Cn1c(-c2ccccc2)cc(=O)n1-c1ccccc1 | 101% | 107% | 104 | 103% | 110 | 114 |  | 115% | 112% | 102% | 110% | 98.4% | 117% | 93.6% |  | 100% | 103%
O=c1c2cc(Br)cc(Br)c2nc(-c2ccc(Cl)cc2)n1/N=C\c1ccccc1F | 81% | 47% | 64.8 | -9.05% (active) | 49.6 | 39.1 | 56.4% | 60.8% | 53.7% |  | 88.3% | 81.2% | 82.5% | 56.1% | 32.8% | 85.4% | 72.2%
CC(C)c1ccc(-c2cnc3nonc3n2)cc1 | 6.91% (active) | 36.6% | 37.6 | 59.5% | 82.4 | 54.4 | 15.6% | 77.6% | 19.9% | 42.5% | 7.62% (active) | 23.7% | 29.8% |  | 10.2% | 61.1% | 31.2%
c1cc2c(cc1-c1cnc3nonc3n1)OCO2 | 21.4% | 92.4% | 93.7 | 95.3% | 82.8 | 102 |  | 99.1% | 93.2% | 57.7% | 95.2% | 103% | 83% | 49.5% | 102% | 107% | 74.8%
C=CCN(CC#N)CC=C | 93.2% | 100% | 102 |  | 116 | 120 | 119% | 121% | 115% | 101% | 116% | 101% | 107% | 95% | 98.1% | 118% | 
c1ccc(CCn2cccc2)nc1 | 75.2% | 102% | 103 | 113% | 107 | 121 | 101% | 120% | 105% | 94.7% | 106% | 114% | 117% | 101% |  | 96.7% | 103%
CCOC(=O)Cc1cc(Br)c(OCc2ccccc2)c(Br)c1 | 84.5% | 95.5% | 85 | 94.5% | 109 | 85.6 | 113% | 101% | 102% | 85.6% | 98.3% | 96.3% | 113% | 107% |  | 98.5% | 107%
CN1C(=O)C(C2=NNC(c3ccccc3C(=O)O)C2)C(=O)N(C)C1=O (stereo unspecified) | 101% | 103% | 94.6 | 99% | 90.9 | 106 | 110% | 93.6% | 108% | 87.4% | 104% | 104% | 99.7% |  | 99.4% | 117% | 104%
C=CCOC(=O)C1=C(C)NC2=C(C(=O)CC(C)(C)C2)C1c1ccc(OC)cc1 (stereo unspecified) | 98.8% | 93% | 107 | 110% | 82.1 | 105 | 107% | 90.6% | 103% | 99% | 94.1% | 105% | 98.9% |  | 88.8% | 116% | 94.8%
CCc1c(C)c2ccc(O)c(-c3cc(-c4ccccc4)c(C#N)c(=O)[nH]3)c2oc1=O | 95.5% | 100% | 95.1 |  | 95.9 | 101 | 88.8% | 118% | 99.9% | 85.9% | 113% | 114% | 105% | 84.7% | 95.7% | 111% | 
